Results filed as inconclusive are left out. A call without a number means that no potency is given here. Some compounds were tested as several samples or in several runs, with calls that do not always agree. The source made the active and inactive calls. Unless noted, calls follow the shape of the dose curve; as a rule, active = well fitted curve in the direction sought with a large enough effect in the repeat runs; inconclusive = weak or mixed curves; inactive = no such curve, though single readings can be large; an effect the other way counts as inactive or inconclusive.
Experiments:
[1] = qHTS assay to identify small molecule antagonists of the thyroid receptor (TR) signaling pathway - cell viability counter screen (AID 743064); also: nearly all actives have a fitted effect of over 50% in size
Method in brief: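 Viability of T3-stimulated (1 nM final) GH3.TRE-Luc cells is measured by CellTiter-Fluor fluorescence after 23.5 h compound exposure at 37 °C plus 30 min reagent incubation.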

[2] = qHTS assay to identify small molecule antagonists of the thyroid receptor (TR) signaling pathway (AID 743065); also: series mostly up to about 70 µM; nearly all actives have a fitted effect of over 55% in size
Method in brief: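 GH3.TRE-Luc rat pituitary cells (two TREs driving luciferase) were dosed with compound, then stimulated with 1 nM T3 (final) for 23.5 h at 37 C. ONE-Glo luminescence was the read-out, with CellTiter-Fluor fluorescence as the cytotoxicity counter-screen.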

[3] = test system: thyroid hormone receptor (rat, GH3 cells); assay: qHTS assay to identify small molecule agonists of the thyroid receptor (TR) signaling pathway (AID 743066; calls by dose curve)
[4] = qHTS assay to identify small molecule antagonists of the estrogen receptor alpha (ER-alpha) signaling pathway - cell viability counter screen (AID 743074; calls by dose curve;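 also: HEK293 cells carrying ER-alpha-UAS-bla reporter stimulated with 17beta-estradiol; nearly all actives have a fitted effect of over 45% in size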)
[5] = biological target: Estrogen receptor (Homo sapiens) (UniProt P03372); assay: qHTS assay to identify small molecule agonists of the estrogen receptor alpha (ER-alpha) signaling pathway (AID 743075; calls by dose curve;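 also: HEK293 GripTite cells with ER-alpha and UAS-driven beta-lactamase reporter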; also: potency is read from the fitted curve at half-maximal effect)
Chain of Estrogen receptor (Homo sapiens) (P03372 whole entry, looked up): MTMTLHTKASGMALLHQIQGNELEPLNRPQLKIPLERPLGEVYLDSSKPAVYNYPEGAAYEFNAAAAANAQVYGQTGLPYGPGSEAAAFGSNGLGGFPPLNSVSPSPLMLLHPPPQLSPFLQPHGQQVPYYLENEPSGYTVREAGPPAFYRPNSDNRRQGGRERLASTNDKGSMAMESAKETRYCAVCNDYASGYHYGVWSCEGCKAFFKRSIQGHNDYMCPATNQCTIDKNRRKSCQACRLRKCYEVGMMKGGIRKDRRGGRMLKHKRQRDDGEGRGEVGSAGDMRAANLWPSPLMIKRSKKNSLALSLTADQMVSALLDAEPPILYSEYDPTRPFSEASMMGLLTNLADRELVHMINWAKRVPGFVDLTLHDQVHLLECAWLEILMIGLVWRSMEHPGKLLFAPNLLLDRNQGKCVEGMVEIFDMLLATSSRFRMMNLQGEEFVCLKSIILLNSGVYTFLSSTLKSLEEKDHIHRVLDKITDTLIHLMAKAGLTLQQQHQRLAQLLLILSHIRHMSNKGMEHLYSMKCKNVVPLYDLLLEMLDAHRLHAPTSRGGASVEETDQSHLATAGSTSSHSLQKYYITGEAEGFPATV

[6] = biological target: Estrogen receptor (Homo sapiens) (UniProt P03372); assay: qHTS assay to identify small molecule agonists of the estrogen receptor alpha (ER-alpha) signaling pathway using the BG1 cell line (AID 743079); also: nearly all actives have a fitted effect of over 20% in size; also: potency is read from the fitted curve at half-maximal effect
[7] = qHTS assay to identify small molecule antagonists of the estrogen receptor alpha (ER-alpha) signaling pathway using the BG1 cell line (AID 743080; calls by dose curve;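 also: BG1 cells stimulated with 17beta-estradiol alongside compound; series mostly up to about 70 µM; nearly all actives have a fitted effect of over 25% in size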)
Method in brief: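 Readout is ONE-Glo luminescence, taken 30 min at room temperature after reagent addition, preceded by a CellTiter-Fluor viability read; BG1-Luc-4E2 cells had received compound and 17beta-estradiol for 21.5 h at 37 C.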

[8] = qHTS assay to identify small molecule antagonists of the estrogen receptor alpha (ER-alpha) signaling pathway using the BG1 cell line - cell viability counter screen (AID 743081);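 also: compound given together with 17beta-estradiol as the ER stimulus; series mostly up to about 70 µM; nearly all actives have a fitted effect of over 45% in size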
Aromatase (Homo sapiens) = Aromatase (Homo sapiens) (UniProt P11511); assay: qHTS assay to identify aromatase inhibitors (AID 743083); also: series mostly up to about 70 µM; nearly all actives have a fitted effect of over 55% in size
Chain of Aromatase (Homo sapiens) (P11511 whole entry, looked up): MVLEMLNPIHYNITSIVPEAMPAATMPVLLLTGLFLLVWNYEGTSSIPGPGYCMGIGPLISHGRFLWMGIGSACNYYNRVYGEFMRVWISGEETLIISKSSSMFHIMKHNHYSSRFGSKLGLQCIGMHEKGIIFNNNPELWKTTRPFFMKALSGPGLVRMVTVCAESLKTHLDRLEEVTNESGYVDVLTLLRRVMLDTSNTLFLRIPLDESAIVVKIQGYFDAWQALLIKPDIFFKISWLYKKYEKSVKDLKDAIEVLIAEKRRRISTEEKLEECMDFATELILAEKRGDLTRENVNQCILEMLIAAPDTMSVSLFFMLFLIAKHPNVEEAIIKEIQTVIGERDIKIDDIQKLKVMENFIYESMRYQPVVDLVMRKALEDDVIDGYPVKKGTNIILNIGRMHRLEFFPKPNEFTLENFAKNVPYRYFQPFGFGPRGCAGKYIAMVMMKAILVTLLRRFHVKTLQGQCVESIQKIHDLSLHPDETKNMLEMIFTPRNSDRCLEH

[9] = qHTS assay to identify aromatase inhibitors - cell viability counter screen (AID 743084);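 also: cells stimulated with testosterone during compound exposure; nearly all actives have a fitted effect of over 55% in size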
[10] = biological target: Aryl hydrocarbon receptor (Homo sapiens) (UniProt P35869); assay: qHTS assay to identify small molecule that activate the aryl hydrocarbon receptor (AhR) signaling pathway (AID 743085);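 also: HG2L7.5c1 human HepG2 liver cells with stably integrated DRE-driven firefly reporter; series mostly up to about 70 µM; nearly all actives have a fitted effect of over 15% in size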
Chain of Aryl hydrocarbon receptor (Homo sapiens) (P35869 whole entry, looked up): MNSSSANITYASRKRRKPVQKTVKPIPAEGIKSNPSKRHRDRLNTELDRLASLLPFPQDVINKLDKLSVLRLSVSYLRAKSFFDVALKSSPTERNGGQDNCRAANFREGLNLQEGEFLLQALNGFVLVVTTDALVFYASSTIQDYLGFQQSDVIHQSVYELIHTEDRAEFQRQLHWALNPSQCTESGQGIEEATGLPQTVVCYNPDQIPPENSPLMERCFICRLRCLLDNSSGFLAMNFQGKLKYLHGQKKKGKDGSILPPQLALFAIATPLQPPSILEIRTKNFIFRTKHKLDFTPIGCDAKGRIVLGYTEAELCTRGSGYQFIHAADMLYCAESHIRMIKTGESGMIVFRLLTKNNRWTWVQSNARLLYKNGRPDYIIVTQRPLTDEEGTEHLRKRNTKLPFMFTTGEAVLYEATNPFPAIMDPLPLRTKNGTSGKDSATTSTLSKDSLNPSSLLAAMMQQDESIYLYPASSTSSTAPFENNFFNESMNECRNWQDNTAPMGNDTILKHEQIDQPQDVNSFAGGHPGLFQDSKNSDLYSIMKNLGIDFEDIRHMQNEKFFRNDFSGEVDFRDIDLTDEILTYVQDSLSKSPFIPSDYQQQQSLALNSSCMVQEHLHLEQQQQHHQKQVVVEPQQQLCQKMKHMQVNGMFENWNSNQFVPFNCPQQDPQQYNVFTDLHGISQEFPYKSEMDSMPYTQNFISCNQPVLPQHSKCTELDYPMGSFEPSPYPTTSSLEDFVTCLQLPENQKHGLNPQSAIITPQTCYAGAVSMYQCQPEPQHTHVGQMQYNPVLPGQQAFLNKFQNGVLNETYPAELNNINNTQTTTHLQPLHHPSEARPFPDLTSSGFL
Method in brief: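 A multiplexed format paired cell viability (CellTiter-Fluor fluorescence) with AhR-dependent luciferase output (ONE-Glo luminescence) in the same wells of HepG2 DRE-luc cells after 24 h compound exposure at 37C.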

[11] = qHTS assay to identify small molecule that activate the aryl hydrocarbon receptor (AhR) signaling pathway - cell viability counter screen (AID 743086);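 also: HepG2 liver cells carrying the AhR DRE luciferase reporter; series mostly up to about 70 µM; nearly all actives have a fitted effect of over 45% in size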
Method in brief: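 HepG2-AhR-luc (HG2L7.5c1) cells, 4000/well, treated 24 h at 37 C with compound; viability measured as CellTiter-Fluor fluorescence after 30 min in the same wells as the luciferase read.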

[12] = biological target: Peroxisome proliferator-activated receptor gamma (Homo sapiens) (UniProt P37231); assay: qHTS assay to identify small molecule agonists of the peroxisome proliferator-activated receptor gamma (PPARg) signaling pathway (AID 743094; active = well fitted activation curve with a large enough effect in the signal ratio in the repeat runs, not every such curve was filed as active; the % refers to the signal ratio)
Chain of Peroxisome proliferator-activated receptor gamma (Homo sapiens) (P37231 whole entry, looked up): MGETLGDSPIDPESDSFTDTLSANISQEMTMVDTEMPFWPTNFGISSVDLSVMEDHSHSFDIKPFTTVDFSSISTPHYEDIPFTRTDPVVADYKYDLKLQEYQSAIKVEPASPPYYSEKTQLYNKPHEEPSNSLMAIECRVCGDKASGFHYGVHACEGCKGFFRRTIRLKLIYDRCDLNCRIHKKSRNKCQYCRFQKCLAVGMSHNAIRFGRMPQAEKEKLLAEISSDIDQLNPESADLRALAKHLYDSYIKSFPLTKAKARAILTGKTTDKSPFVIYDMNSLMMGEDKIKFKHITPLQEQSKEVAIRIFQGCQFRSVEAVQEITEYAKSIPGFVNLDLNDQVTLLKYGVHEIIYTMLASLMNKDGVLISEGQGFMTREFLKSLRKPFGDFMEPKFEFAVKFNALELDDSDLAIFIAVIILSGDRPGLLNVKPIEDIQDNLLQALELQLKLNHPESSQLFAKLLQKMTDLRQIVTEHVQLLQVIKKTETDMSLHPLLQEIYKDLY
Method in brief: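 HEK293H PPARg-bla cells, 5 h settle at 37C/5% CO2; compound (DMSO) 17 h, 37C; B/G FRET substrate 1 h RT; fluorescence intensity read-out. qHTS format.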

[13] = biological target: Peroxisome proliferator-activated receptor gamma (Homo sapiens) (UniProt P37231); assay: qHTS assay to identify small molecule antagonists of the peroxisome proliferator-activated receptor gamma (PPARg) signaling pathway (AID 743191; calls by dose curve; also: series mostly up to about 63 µM; nearly all actives have a fitted effect of over 30% in size)
Method in brief: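 GeneBLAzer PPARg UAS-bla HEK293H cells, 5 h post-plating, exposed to compounds 17 h at 37C. LiveBLAzer B/G FRET substrate added for 1 h at room temperature; beta-lactamase reporter read by fluorescence intensity.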

[14] = qHTS assay to identify small molecule antagonists of the peroxisome proliferator-activated receptor gamma (PPARg) signaling pathway - cell viability counter screen (AID 743194); also: nearly all actives have a fitted effect of over 55% in size
Method in brief: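 Cytotoxicity counter screen in PPARg-bla HEK293H cells, same wells as reporter assay. Compounds plus 50 nM rosiglitazone (final) for 17 h at 37 C, then viability read by CellTiter-Glo luminescence.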

[15] = qHTS assay for small molecule agonists of the antioxidant response element (ARE) signaling pathway - cell viability counter screen (AID 743203; calls by dose curve; also: nearly all actives have a fitted effect of over 55% in size)
Method in brief: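 Luminescence read-out (CellTiter-Glo, 30 min at room temperature) measured cell viability in the same wells as the ARE beta-lactamase reporter. HepG2 ARE-bla cells were treated with compounds for 16 hrs at 37C/5% CO2.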

[16] = qHTS assay for small molecule activators of the heat shock response signaling pathway - cell viability counter screen (AID 743209); also: nearly all actives have a fitted effect of over 50% in size
Method in brief: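 HSE-bla HeLa; 1500 cells/well; overnight 37 C, 5% CO2; compound 5 h 37 C; LiveBLAzer B/G substrate 2.5 h RT; CellTiter-Glo 30 min RT; luminescence.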

[17] = qHTS assay for small molecule activators of the heat shock response signaling pathway (AID 743210; active = well fitted activation curve with a large enough effect in the signal ratio in the repeat runs, with a control signal flat, not every such curve was filed as active; the % refers to the signal ratio;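 also: HeLa cells with beta-lactamase reporter driven by heat shock elements; series mostly up to about 63 µM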)
Method in brief: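 Beta-lactamase reporter read-out: FRET substrate fluorescence after 2.5 h at RT, following 5 h compound treatment at 37 C of HeLa cells carrying HSE-driven bla reporter; quantitative HTS format.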

[18] = biological target: Estrogen receptor (Homo sapiens) (UniProt P03372); assay: qHTS assay to identify small molecule antagonists of the estrogen receptor alpha (ER-alpha) signaling pathway (AID 743069; active = well fitted curve in the direction sought with a large enough effect in the signal ratio in the repeat runs, not every such curve was filed as active; the % refers to the signal ratio)
Method in brief: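 Beta-lactamase FRET fluorescence is read after 2 hr at room temperature with LiveBLAzer B/G substrate. Before that, ER-alpha-bla HEK293 cells sit 4 hr after plating, then receive compound plus 17beta-estradiol and incubate 18 hr at 37C.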

[19] = qHTS assay for small molecule agonists of the antioxidant response element (ARE) signaling pathway (AID 743202; active = well fitted activation curve with a large enough effect in the signal ratio in the repeat runs, not every such curve was filed as active; the % refers to the signal ratio)
Method in brief: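 HepG2 ARE-bla reporter line, 2,000 cells/well; 5 h preincubation 37 C/5% CO2; compound (DMSO) 16 h 37 C; B/G FRET substrate 2 h RT; fluorescence intensity.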

In the case of CCC(O)OC(O)CC (stereo unspecified), the Potency [1] is reported as “inactive”, the Potency [2] is reported as “inactive” and the Potency [3] is reported as “inactive”. The outcome [4] was “inactive”, the Potency [5] was “inactive” and the Potency [6] was “inactive”. The Potency [7] was “inactive”, the Potency [8] was “inactive” and the Potency (Aromatase (Homo sapiens)) was “inactive”. The Potency [9] was “inactive”, the Potency [10] was “inactive” and the outcome [11] was “inactive”. For the same compound, the outcome [12] was “inactive”, the outcome [13] was “inactive” and the outcome [14] was “inactive”. For the same compound, the outcome [15] was “inactive”, the outcome [16] was “inactive” and the Potency [17] was “inactive”.
For O=C(O)CC(C(=O)O)C(CC(=O)O)C(=O)O (stereo unspecified), the Potency [1] was “inactive”, the Potency [2] was “inactive” and the Potency [3] was “inactive”. The Potency [18] was “inactive”, the outcome [4] was “inactive” and the Potency [5] was “inactive”. The Potency [6] was “inactive”, the Potency [7] was “inactive” and the Potency [8] was “inactive”. For the same compound, the Potency (Aromatase (Homo sapiens)) was “inactive”, the Potency [9] was “inactive” and the Potency [10] was “inactive”. The outcome [11] was “inactive”, the outcome [12] was “inactive” and the outcome [13] was “inactive”. For the same compound, the outcome [14] was “inactive”, the Potency [19] was “inactive” and the outcome [15] was “inactive”. The outcome [16] was “inactive” and the Potency [17] was “inactive”.
With CCCCCCOCCO the Potency [1] was “inactive”, the Potency [2] was “inactive” and the Potency [3] was “inactive”. The Potency [18] was “inactive”, the outcome [4] was “inactive” and the Potency [5] was “inactive”. For the same compound, the Potency [6] was “inactive”, the Potency [7] was “inactive” and the Potency [8] was “inactive”. For the same compound, the Potency (Aromatase (Homo sapiens)) was “inactive”, the Potency [9] was “inactive” and the Potency [10] was “inactive”. For the same compound, the outcome [11] was “inactive”, the outcome [12] was “inactive” and the outcome [13] was “inactive”. The outcome [14] was “inactive”, the outcome [15] was “inactive” and the outcome [16] was “inactive”. For the same compound, the Potency [17] was “inactive”.
In the case of Cc1ccc2oc(=O)ccc2c1, the Potency [1] is reported as “inactive”, the Potency [2] is reported as “inactive” and the Potency [3] is reported as “inactive”. For the same compound, the Potency [18] was “inactive”, the outcome [4] was “inactive” and the Potency [5] was “inactive”. For the same compound, the Potency [6] was “inactive”, the Potency [7] was “inactive” and the Potency [8] was “inactive”. For the same compound, the Potency (Aromatase (Homo sapiens)) was “inactive”, the Potency [9] was “inactive” and the Potency [10] was “inactive”. The outcome [11] was “inactive”, the outcome [12] was “inactive” and the outcome [13] was “inactive”. For the same compound, the outcome [14] was “inactive”, the Potency [19] was “inactive” and the outcome [15] was “inactive”. The outcome [16] was “inactive” and the Potency [17] was “inactive”.
With CC(c1cc2ccccc2s1)N(O)C(N)=O (stereo unspecified) the Potency [1] was “inactive”, the Potency [2] was “inactive” and the Potency [3] was “inactive”. The Potency [18] was “inactive”, the outcome [4] was “inactive” and the Potency [5] was “inactive”. For the same compound, the Potency [6] was “inactive”, the Potency [7] was “inactive” and the Potency [8] was “inactive”. For the same compound, the Potency (Aromatase (Homo sapiens)) was “inactive”, the Potency [9] was “inactive” and the outcome [11] was “inactive”. The outcome [14] was “inactive”, the outcome [15] was “inactive” and the outcome [16] was “inactive”. The Potency [17] was “inactive”.
In the case of COc1ccc(NC(C)=O)cc1N, the Potency [1] is reported as “inactive”, the Potency [2] is reported as “inactive” and the Potency [3] is reported as “inactive”. The Potency [18] was “inactive”, the outcome [4] was “inactive” and the Potency [5] was 54.7 µM [activator] (active) and inactive. The Potency [6] was 54.3 µM (active) and inactive, the Potency [7] was “inactive” and the Potency [8] was “inactive”. The Potency (Aromatase (Homo sapiens)) was “inactive”, the Potency [9] was “inactive” and the Potency [10] was “inactive”. The outcome [11] was “inactive”, the outcome [12] was “inactive” and the outcome [13] was “inactive”. For the same compound, the outcome [14] was “inactive”, the outcome [15] was “inactive” and the outcome [16] was “inactive”. For the same compound, the Potency [17] was “inactive”.
In the case of O=[N+]([O-])c1ccc(/C=C/c2ccc([N+](=O)[O-])cc2S(=O)(=O)O)c(S(=O)(=O)O)c1, the Potency [1] is reported as “inactive”, the Potency [2] is reported as “inactive” and the Potency [3] is reported as “inactive”. For the same compound, the outcome [4] was “inactive”, the Potency [5] was “inactive” and the Potency [6] was “inactive”. The Potency [7] was “inactive”, the Potency [8] was “inactive” and the Potency (Aromatase (Homo sapiens)) was “inactive”. The Potency [9] was “inactive”, the Potency [10] was “inactive” and the outcome [11] was “inactive”. For the same compound, the outcome [12] was “inactive”, the outcome [13] was “inactive” and the outcome [14] was “inactive”. For the same compound, the Potency [19] was “inactive”, the outcome [15] was “inactive” and the outcome [16] was “inactive”. The Potency [17] was “inactive”.
